Test results as given in PubChem BioAssay (EPA / NIEHS).
Active and inactive are the calls of the source. Rule for the calls: active = hit-call score of the fitted dose curve at least 0.9, where 1 is the maximum; inactive = score below 0.9.

Each molecule was assayed on sulfotransferase 2A1 (SULT2A1), SULT2A1 (gene 6822) (assay: LTEA_HepaRG_SULT2A1: Life Technologies and Expression Analysis (LTEA) Assay for sulfotransferase 2A1 (SULT2A1) using HepaRG (AID 2283531)). Details: mRNA level, 48 h; actives raise or lower the signal.
Method in brief: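 HepaRG, 48 h chemical exposure, 8-pt half-log curve from 100 uM in 0.5% DMSO, duplicates. Readout: TaqMan qRT-PCR of SULT2A1 mRNA, housekeeping-normalized. Bidirectional fit vs DMSO baseline.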
With `Cc1[nH]cnc1C[C@H]1CCc2c(C)c3ccccc3n2C1=O` the AC50 was 63.6 µM (active).
For `Cc1ccc(N)cc1O`, the outcome was “inactive”.
With `COc1ccc(/C=C/S(=O)(=O)NC(=O)c2ccc(C)cc2Cl)cc1` the outcome was “inactive”.
For `Nc1ccc(Nc2ccccc2)cc1`, the outcome was “inactive”.
`CNS(=O)(=O)c1cc(C(=O)N2CCC(CCN3C4CCC3CC(n3c(C)nc5ccccc53)C4)(c3cccc(F)c3)CC2)c(Cl)cc1F` (centres undefined) was tested, and the AC50 was 9.92 µM (active).
`O=P(OC(CCl)CCl)(OC(CCl)CCl)OC(CCl)CCl` was tested, and the AC50 was 79.1 µM (active).
For `CC(C)c1cccc(C(C)C)c1N1C(=O)c2ccc(O)cc2C1=O`, the outcome was “inactive”.
With `Oc1ccc2c(c1)-c1ccccc1C2` the outcome was “inactive”.
`CCOCCO` was tested, and the outcome was “inactive”.
For `C=CCCCCCCCCC(=O)O`, the outcome was “inactive”.
With `O=C(O)c1cccc(Oc2ccccc2)c1` the outcome was “inactive”.
For `CC(C)CC(C)(O)C#CC(C)(O)CC(C)C` (centres undefined), the outcome was “inactive”.
`CC1(C)C(=O)N(Br)C(=O)N1Br` was tested, and the outcome was “inactive”.
With `C1=CCCC=CCCC=CCC1` the outcome was “inactive”.
For `COc1cccc(-c2ccc(/C=C\CN3CCCCCC3)cc2Cl)c1`, the AC50 was 83.2 µM (active).
For `CC(=O)OCCC(C)C`, the outcome was “inactive”.
For `O=c1n(CC2CO2)c(=O)n(CC2CO2)c(=O)n1CC1CO1` (centres undefined), the outcome was “inactive”.
In the case of `Cc1ccc(O)cc1`, the outcome was “inactive”.
`CCN(C(=O)c1cc(C)cc(OC[C@H](C)Nc2ccncc2)c1)C(C)C` was tested, and the outcome was “inactive”.
With `COC(=O)c1c(Cl)c(Cl)c(C(=O)OC)c(Cl)c1Cl` the outcome was “inactive”.
In the case of `CC[C@H](C)C(=O)O[C@H]1C[C@@H](C)C=C2C=C[C@H](C)[C@H](CC[C@@H]3C[C@@H](O)CC(=O)O3)[C@H]21`, the outcome was “inactive”.
`CC(C)=CCC/C(C)=C/CO` was tested, and the outcome was “inactive”.
In the case of `CCOC(=O)c1ccc(C2CCC(NC[C@H](O)COc3ccc(O)c(NS(C)(=O)=O)c3)CC2)cc1` (some centres undefined), the outcome was “inactive”.
With `CCOC(=O)COc1ccc2c(c1)CC(NCC(O)c1cccc(Cl)c1)CC2` (centres undefined) the outcome was “inactive”.
In the case of `CC/C(=C\C(=N/O)C(N)=O)C(C)[N+](=O)[O-]` (centres undefined), the outcome was “inactive”.
In the case of `O=C(O)CCN(C1(C(=O)NO)CCCC1)S(=O)(=O)c1ccc(Oc2ccc(F)cc2)cc1`, the outcome was “inactive”.
In the case of `O=C1CCC(N2C(=O)c3ccccc3C2=O)C(=O)N1` (centres undefined), the outcome was “inactive”.
With `O=C(OC[C@H]1O[C@@H](OC(=O)c2cc(O)c(O)c(OC(=O)c3cc(O)c(O)c(O)c3)c2)[C@H](OC(=O)c2cc(O)c(O)c(OC(=O)c3cc(O)c(O)c(O)c3)c2)[C@@H](OC(=O)c2cc(O)c(O)c(OC(=O)c3cc(O)c(O)c(O)c3)c2)[C@@H]1OC(=O)c1cc(O)c(O)c(OC(=O)c2cc(O)c(O)c(O)c2)c1)c1cc(O)c(O)c(OC(=O)c2cc(O)c(O)c(O)c2)c1` the AC50 was 9.46 µM (active).
`CCc1cc(SCc2sc(-c3ccc(C(F)(F)F)cc3)nc2CN2CCN(c3ccc(OC)cc3)CC2)ccc1OCC(=O)O` was tested, and the AC50 was 5.72 µM (active).
